PubChem BioAssay AID463173 (ICCB-Longwood Screening Facility, Harvard Medical School, 2010)
About 4,300 (8.3%) of roughly 52,000 compounds were called active. Many of the other results were omitted from the sample, so actives are more common in it than they were. Unmarked numbers belong to inactive results. Cut-off read from the data, not from the text of the source: active = survival mostly below about 52% (no sharp cut-off); inactive = mostly above about 56%.

tested on: DeltatarO mutant; assay: S. aureus survival, RN4220 and DeltatarO strains – OD600, teichoic acid synthesis inhibitors, primary screen (AID 463173); conditions: S. aureus RN4220 wild type/DeltatarO growth, OD600, 18 h, hits give low values, screened at 18.75 µg/mL (by protocol)

Row | SMILES | survival
1 | COc1ccc(NC(=O)CC2Nc3ccccc3NC2=O)cc1 (configuration not stated) | 61% (active)
2 | COc1ccc(-c2noc(CNC(=O)c3ccc(OC)cc3OC)n2)cc1 | 62% (active)
3 | CCC(C)NC(=O)c1ccc2c(c1)N(Cc1ccccc1)C(=O)c1ccccc1S2 (configuration not stated) | 92%
4 | Cc1ccc(C2c3c(-c4cc(C)ccc4O)n[nH]c3C(=O)N2Cc2ccco2)cc1 (configuration not stated) | 1% (active)
5 | Cc1ccc(Cl)cc1-n1ncc2c(Nc3cccc(C)c3C)ncnc21 | 82%
6 | COc1cc(CN(C(=O)Nc2cccc(Cl)c2)c2ccccn2)cc(OC)c1OC | 68%
7 | COc1ccccc1NC(=O)c1c(C)cc(C)nc1SCC(=O)Nc1ccc(C)cc1 | 51%
8 | Cc1ccc(S(=O)(=O)Nc2nc(C)c(NC(=O)NC3C=NN=C3)s2)cc1 | 90%
9 | CN(Cc1ccccc1)S(=O)(=O)c1cc(Br)cc2c1N(C(=O)C1CC1)CC2 | 34% (active)
10 | CCCOc1ccc(CN(C(=O)c2cc(=O)c3ccc(C)cc3o2)C2CCS(=O)(=O)C2)cc1 (configuration not stated) | 36% (active)
11 | CCCCOc1ccc(C2(C(=O)O)CCCC2)cc1 | 103%
12 | Cc1ccc(S(=O)(=O)C(CNC(=O)Cc2ccc(Cl)cc2)c2cccs2)cc1 (configuration not stated) | 85%
13 | Cc1ccc(CNC(=O)CSc2nc3ccccc3nc2Cc2ccc(C)cc2)cc1 | 71%
14 | Cc1ccc2c(C)c(C(=O)N(Cc3ccc(Cl)cc3)C3CCS(=O)(=O)C3)oc2c1 (configuration not stated) | 34% (active)
15 | Cc1cccc(C(=O)Nc2ccc(-c3nc4cc(C(C)C)ccc4o3)cc2)c1 | 34% (active)
16 | O=C(CSc1n[nH]c(-c2ccccc2Cl)n1)NCCc1ccccc1 | 87%
17 | Cc1ccc(-n2nc(C)c3c(C)c(CCC(=O)NCc4ccc(Cl)cc4)c(C)nc32)cc1 | 89%
18 | Cc1cc(NC(=O)CSc2ccccc2)no1 | 88%
19 | CCc1nn(CC(=O)NCCN(CC(C)C)CC(C)C)c(=O)c2cc3sc(C)cc3n12 | 68%

Row | SMILES | survival
20 | O=C(Nc1cc2c(cc1C(=O)c1ccccc1Cl)OCCO2)c1ccccc1 | 113%
21 | NNC(=O)C1CCN(S(=O)(=O)c2ccccc2N)CC1 | 95%
22 | COC(=O)c1ccccc1NC(=O)c1cc(CN2CCCC2)on1 | 75%
23 | COc1ccc(OC)c(CNC(=O)c2c(C)oc3ncn(CC(C)C)c(=O)c23)c1 | 89%
24 | Cc1cc(C)c(Cn2c(CCNC(=O)c3ccco3)nc3ccccc32)c(C)c1 | 59%
25 | Cc1cccn2c(Nc3ccccc3)c(-c3cccs3)nc12 | 89%
26 | COc1ccc(C2NC(=O)NC(C)=C2C(=O)Nc2ccccc2)cc1OC (configuration not stated) | 116%
27 | OC1(c2ccccc2)CCN(Cc2ccccc2)CC1 | 73%
28 | COc1ccc(NC(=O)CCNS(=O)(=O)c2cccc3nonc23)cc1 | 50% (active)
29 | COc1ccc(Cl)cc1NC(=O)c1cnc(SC)nc1-c1ccccc1 | 49%
30 | O=C(COc1ccccc1Cl)Nc1ccccc1OCc1cc(=O)n2ccccc2n1 | 92%
31 | CCN(C(=O)CSc1nc(-c2ccccc2)no1)c1cccc(C)c1 | -3% (active)
32 | COc1ccc(NC(=O)C(Cc2c[nH]c3ccccc23)NC(=O)OC(C)(C)C)cc1 (configuration not stated) | 48%
33 | CCOC(=O)c1ccc(NC(=O)CN(Cc2ccc(C)cc2)S(=O)(=O)c2ccc(C)cc2)cc1 | 58%
34 | CCc1cccc(C)c1NC(=O)CN1CCCN(Cc2ccc(C)cc2)S1(=O)=O | 8% (active)
35 | CCOc1ccc(NC(=O)c2ccc(-c3cccc(Cl)c3C)o2)cc1 | 42% (active)
36 | O=C(NC1CC(=O)N(c2ccc(Cl)cc2)C1)c1cc2ccccc2o1 (configuration not stated) | 52% (active)
37 | Cc1ccc(CNc2ccc(-c3nc(-c4cccnc4)no3)cc2[N+](=O)[O-])cc1 | 75%
38 | Cc1cc(C)cc(-n2c(SCC(=O)Nc3ccc4c(c3)OCCO4)nc3c([nH]c4ccccc43)c2=O)c1 | 126%

Row | SMILES | survival
39 | Cc1cc(O)c(C(c2ccccc2)N2CCN(c3ccc(F)cc3)CC2)c(=O)n1Cc1ccco1 (configuration not stated) | 67%
40 | Cc1ccccc1Cn1c(=O)n(CCCCCC(=O)NCc2ccc3c(c2)OCO3)c(=O)c2sccc21 | 101%
41 | Cc1cc(Cl)c2cccc(Br)c2n1 | 110%
42 | O=C(CSc1nnc(NC(=O)Nc2ccccc2)s1)Nc1cccc(F)c1 | 73%
43 | COc1ccc(CNC(=O)C2CCC(CNS(=O)(=O)c3ccc4c(c3)CCCC(=O)N4)CC2)cc1 (configuration not stated) | 87%
44 | Cc1[nH]c(=O)[nH]c(=O)c1NC(=O)c1ccccc1 | 88%
45 | Cc1ccc(Cl)cc1N1CCN(C(=O)Cn2cnc3onc(-c4ccc(F)cc4)c3c2=O)CC1 | 75%
46 | Cn1c(SCc2ccc(F)cc2)nc2ccc(C(=O)NCc3ccccc3)cc21 | 49%
47 | Cc1cc(C)cc(OCC(=O)NCCc2nc3ccccc3[nH]2)c1 | 109%
48 | CC(C)(C)Sc1ccc(SC#N)s1 | 1% (active)
49 | Cc1ccc(NCc2cccn2-c2nnc(N3CCC(C(=O)NCCc4ccccc4)CC3)s2)cc1 | 68%
50 | Cc1ccc(NC(=O)CN2CCCN(Cc3cc(C)ccc3C)S2(=O)=O)c(Cl)c1 | 81%
51 | CCN=C1Sc2nc3ccc(OCC)cc3cc2CN1CCOC | 104%
52 | COc1cc(Cl)c(C)cc1NC(=O)CSc1cc(=O)n(C)c2cc(Cl)ccc12 | 63%
53 | O=C(CN1C(=O)CC(c2ccco2)Sc2ccccc21)Nc1ccc(Br)cc1 (configuration not stated) | 75%
54 | COc1ccc(CCNC(=O)Cn2c(=O)c3sccc3n(CC(=O)Nc3cccc(C(F)(F)F)c3)c2=O)cc1OC | 82%
55 | CCOC(=O)c1c(S(=O)(=O)N2CCC(C(=O)Nc3ccc(OCC)cc3)CC2)c(C)n(C)c1C | 99%
56 | COc1ccc(N2CCN(C(=O)CN3C(=O)CSc4c3c(C)nn4-c3ccccc3)CC2)cc1 | 79%
57 | Cc1ccc(C)c(N2CCN(CCCNC(=O)c3cnn(-c4cccc(Cl)c4)c3C3CCN(C(=O)OC(C)(C)C)CC3)CC2)c1 | 52% (active)
